Data reported in PubChem BioAssay (Tox21).
Results filed as inconclusive are left out. Activity calls are given as the source filed them. Unless noted, calls come from the whole dose curve; as a rule, active = well fitted curve in the direction sought with a large enough effect in the repeat runs; inconclusive = weak or mixed curves; inactive = no such curve, though single readings can be large; an effect the other way counts as inactive or inconclusive.

How the values were obtained:
[1] = qHTS assay to identify small molecule antagonists of the estrogen related receptor (ERR) signaling pathway from Tox21 library - cell viability counter screen (AID 1224834); note: nearly all actives have a fitted effect of over 30% in size; note: potency is the fitted concentration of half-maximal effect
Summary of the method: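 After 17.5 h of compound exposure at 37 C, ERR cells are incubated with CellTiter-Fluor for 30 min and fluorescence intensity serves as the viability measure.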

[2] = molecular target: Luciferin 4-monooxygenase (Photinus pyralis) (UniProt P08659); test: qHTS assay to identify small molecule inhibitors of firefly luciferase (AID 1224835); note: nearly all actives have a fitted effect of over 25% in size; note: potency is the fitted concentration of half-maximal effect
Luciferin 4-monooxygenase (Photinus pyralis), sequence (P08659 whole entry, looked up): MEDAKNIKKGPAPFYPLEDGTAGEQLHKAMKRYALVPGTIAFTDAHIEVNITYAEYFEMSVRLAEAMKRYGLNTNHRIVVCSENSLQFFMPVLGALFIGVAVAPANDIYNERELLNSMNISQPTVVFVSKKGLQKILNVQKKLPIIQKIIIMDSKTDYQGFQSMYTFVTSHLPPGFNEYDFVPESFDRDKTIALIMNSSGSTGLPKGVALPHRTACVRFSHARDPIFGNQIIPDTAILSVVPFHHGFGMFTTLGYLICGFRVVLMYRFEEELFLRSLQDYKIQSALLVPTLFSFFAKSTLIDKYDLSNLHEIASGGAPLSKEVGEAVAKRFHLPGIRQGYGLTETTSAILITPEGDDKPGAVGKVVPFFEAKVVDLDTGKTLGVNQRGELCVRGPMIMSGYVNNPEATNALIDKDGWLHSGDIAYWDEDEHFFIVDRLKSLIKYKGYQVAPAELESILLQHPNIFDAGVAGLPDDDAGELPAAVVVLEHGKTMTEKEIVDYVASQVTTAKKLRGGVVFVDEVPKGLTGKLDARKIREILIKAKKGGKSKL
Summary of the method: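 Inhibition of purified Photinus luciferase is measured by luminescence. Substrate levels (D-luciferin, ATP) sit at their KM values. Each compound is tested in a concentration series.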

[3] = qHTS assay to identify small molecule agonists of the constitutive androstane receptor (CAR) signaling pathway - cell viability counter screen (AID 1224836); note: nearly all actives have a fitted effect of over 45% in size; note: potency is the fitted concentration of half-maximal effect
Summary of the method: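 HepG2 cells stably carrying hCAR and a CYP2B6-2.2kb reporter were plated 4 h, then given compounds at 15 concentrations plus PK11195 (final 0.75 uM). After 23 h at 37 C, viability was read by CellTiter-Fluor fluorescence.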

[4] = qHTS assay to identify small molecule antagonists of the constitutive androstane receptor (CAR) signaling pathway - cell viability counter screen (AID 1224837); note: nearly all actives have a fitted effect of over 45% in size; note: potency is the fitted concentration of half-maximal effect
Summary of the method: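 Counter screen run in HepG2-CYP2B6-hCAR cells: 4 hr settle, compound titration (15 concentrations) with 50 nM CITCO, 23 hr at 37 C/5% CO2, CellTiter-Fluor fluorescence.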

[5] = qHTS assay to identify small molecule antagonists of the estrogen related receptor signaling pathway with the pleiotropic PPARgamma coactivator (PGC) from Tox21 10K library - cell viability counter screen (AID 1224840; active = well fitted cell-killing curve with a large enough effect in the repeat runs, not every such curve was filed as active; note: nearly all actives have a fitted effect of over 40% in size; note: potency is the fitted concentration of half-maximal effect)
Summary of the method: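 Following seeding of 2,000 PGC/ERR cells/well and 6 hours' incubation, test compounds were delivered in DMSO. The plates then sat 17.5 hours at 37 C before a fluorogenic live-cell protease reagent (CellTiter-Fluor) was read after 30 min.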

[6] = molecular target: Thyrotropin receptor (Homo sapiens) (UniProt P16473); test: qHTS assay to identify small molecule agonists of the thyroid stimulating hormone receptor (TSHR) signaling pathway (AID 1224843; calls by dose curve; note: nearly all actives have a fitted effect of over 45% in size)
Thyrotropin receptor (Homo sapiens), sequence (P16473 whole entry, looked up): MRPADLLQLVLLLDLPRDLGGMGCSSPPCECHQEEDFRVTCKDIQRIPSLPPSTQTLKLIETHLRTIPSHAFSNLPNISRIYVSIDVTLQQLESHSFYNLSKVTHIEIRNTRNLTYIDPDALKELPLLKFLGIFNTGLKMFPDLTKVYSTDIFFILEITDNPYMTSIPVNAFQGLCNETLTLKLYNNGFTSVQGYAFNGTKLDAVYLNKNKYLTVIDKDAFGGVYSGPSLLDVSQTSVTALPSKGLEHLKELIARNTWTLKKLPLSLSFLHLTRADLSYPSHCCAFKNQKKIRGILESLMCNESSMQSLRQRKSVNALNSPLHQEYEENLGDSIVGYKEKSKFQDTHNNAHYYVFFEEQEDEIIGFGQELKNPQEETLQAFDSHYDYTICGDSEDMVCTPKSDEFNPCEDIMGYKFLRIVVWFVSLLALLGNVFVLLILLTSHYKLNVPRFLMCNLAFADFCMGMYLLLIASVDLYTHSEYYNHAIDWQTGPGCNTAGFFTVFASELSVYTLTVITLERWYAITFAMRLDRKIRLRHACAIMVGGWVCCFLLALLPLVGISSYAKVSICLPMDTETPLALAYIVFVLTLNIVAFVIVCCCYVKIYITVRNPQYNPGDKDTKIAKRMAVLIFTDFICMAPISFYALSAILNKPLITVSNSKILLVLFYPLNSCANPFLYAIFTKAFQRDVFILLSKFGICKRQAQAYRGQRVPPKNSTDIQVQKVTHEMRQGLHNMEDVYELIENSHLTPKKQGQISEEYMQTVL
Summary of the method: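 HEK293 cells stably bearing the thyrotropin receptor were plated at 800 cells/well and challenged with compound (30 min, RT). Accumulated cAMP was quantified via cAMP-d2 competing for cryptate-tagged antibody.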

[7] = qHTS assay to identify small molecule agonists of the hypoxia (HIF-1) signaling pathway - cell viability counter screen (AID 1224844; calls by dose curve; note: nearly all actives have a fitted effect of over 50% in size; note: potency is the fitted concentration of half-maximal effect)
Summary of the method: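 Cells (HRE-bla ME-180, 2,000 per well) sat 5 hrs at 37C, got compound for 17 hrs, were read for CCF4-AM FRET, and were finally lysed with CellTiter-Glo for a 30 min room-temperature luminescence read.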

[8] = qHTS assay to identify small molecule agonists of H2AX (AID 1224845; active = well fitted activation curve with a large enough effect in the signal ratio in the repeat runs, not every such curve was filed as active; the % refers to the signal ratio; note: potency is the fitted concentration of half-maximal effect)
Summary of the method: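 Phospho-H2AX Ser139 measured by HTRF (ex 320 nm; em 665 and 620 nm) after 24 hr antibody incubation. Compounds, 15 concentrations, 0.76% DMSO, were applied to CHO-K1 cells for 3hr at 37C before lysis.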

[9] = qHTS assay to identify small molecule agonists of the hypoxia (HIF-1) signaling pathway (AID 1224846; active = well fitted activation curve with a large enough effect in the signal ratio in the repeat runs, not every such curve was filed as active; the % refers to the signal ratio)
Summary of the method: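 A low-serum medium (0.5% dialyzed FBS) holding 2,000 HRE-bla ME-180 cells per well is preincubated for 5 hrs, dosed with compounds by pintool, and kept a further 17 hrs at 37C, 5% CO2 before CCF4-AM FRET detection of beta-lactamase.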

[10] = qHTS assay to identify small molecule agonists of H2AX - cell viability counter screen (AID 1224847; calls by dose curve; note: top concentration of the series differs between compounds; nearly all actives have a fitted effect of over 30% in size)
Summary of the method: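 Wild-type CHO-K1 cells (10% FBS medium) were plated overnight at 37C, exposed to compounds at 15 concentrations for 3 hr at 37C (0.76% DMSO final), and viability was read as CellTiter-Glo luminescence after 30 min at room temperature.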

[11] = qHTS RealTime-Glo MT Cell Viability Assay in HepG2 cells - 24 hour (AID 1224867); note: nearly all actives have a fitted effect of over 50% in size; note: potency is the fitted concentration of half-maximal effect
Summary of the method: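 Viability was tracked continuously by NanoLuc luminescence from prosubstrate reduced by living HepG2 cells, at successive time points over 40 h of compound exposure. Cells with reagent were preincubated 5 h at 37 °C before compound addition.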

[12] = qHTS RealTime-Glo MT Cell Viability Assay in HEK293 cells - 32 hour (AID 1224868); note: nearly all actives have a fitted effect of over 50% in size; note: potency is the fitted concentration of half-maximal effect
Summary of the method: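 Viability tracked continuously by luminescence as live cells reduce a prosubstrate for NanoLuc; HEK293 cells preincubated 5 h, compound-treated at 37 C, and read at 0, 8, 16, 24, 32 and 40 h.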

[13] = A CellTox Green Cytotoxicity Assay to monitor cytotoxicity in HEK293 cells - 0 hour (AID 1224869); note: nearly all actives have a fitted effect of over 50% in size
Summary of the method: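 Fluorescence intensity, read at 0, 8, 16, 24, 32 and 40 h of compound treatment, reflected dye binding to DNA of dead HEK293 cells; compounds (23 nL, DMSO) were added 5 h after plating cells with reagent.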

[14] = molecular target: Nuclear receptor subfamily 1 group I member 3 (Homo sapiens) (UniProt Q14994); test: qHTS assay to identify small molecule antagonists of the constitutive androstane receptor (CAR) signaling pathway (AID 1224838); note: nearly all actives have a fitted effect of over 40% in size; note: potency is the fitted concentration of half-maximal effect
Nuclear receptor subfamily 1 group I member 3 (Homo sapiens), sequence (Q14994 whole entry, looked up): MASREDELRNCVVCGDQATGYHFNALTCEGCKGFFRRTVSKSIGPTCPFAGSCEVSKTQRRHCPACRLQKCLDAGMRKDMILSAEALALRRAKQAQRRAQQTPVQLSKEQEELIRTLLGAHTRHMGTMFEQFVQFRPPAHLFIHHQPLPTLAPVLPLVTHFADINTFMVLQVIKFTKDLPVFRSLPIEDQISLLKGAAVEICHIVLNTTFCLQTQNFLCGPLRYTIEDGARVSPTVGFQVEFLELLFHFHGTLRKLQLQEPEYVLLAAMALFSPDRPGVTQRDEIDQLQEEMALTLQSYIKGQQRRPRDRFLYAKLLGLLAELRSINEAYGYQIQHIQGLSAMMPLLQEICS
Summary of the method: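 Cell line: HepG2 double-stable for hCAR and CYP2B6-2.2kb reporter. Agonist: CITCO, 50 nM final. Compounds: 15 concentrations, 24 h, 37 C. Detection: ONE-Glo luminescence.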

[15] = molecular target: Nuclear receptor subfamily 1 group I member 3 (Homo sapiens) (UniProt Q14994); test: qHTS assay to identify small molecule agonists of the constitutive androstane receptor (CAR) signaling pathway (AID 1224839);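 note: HepG2 cells stably carrying human CAR and a CYP2B6 luciferase reporter; series mostly up to about 92 µM; nearly all actives have a fitted effect of over 15% in size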
Summary of the method: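 HepG2 cells stably expressing hCAR and a CYP2B6-2.2kb luciferase reporter were treated with compounds at 15 concentrations plus 0.75 uM PK11195 (final) for 24 h at 37 C; luminescence was read after ONE-Glo addition.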

[16] = qHTS assay to identify small molecule antagonists of the estrogen related receptor signaling pathway with the pleiotropic PPARgamma coactivator (PGC) from Tox21 10K library (AID 1224841; call rule not given here; note: potency is the fitted concentration of half-maximal effect)
Summary of the method: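 qHTS antagonist format: PGC/ERR cells, 2k/well, compound in DMSO by pin transfer after 6 h attachment, 18 h treatment at 37 C, One-Glo luminescence read at 30 min.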

[17] = qHTS assay to identify small molecule agonists of the estrogen related receptor signaling pathway with the pleiotropic PPARgamma coactivator (PGC) from Tox21 10K library (AID 1224842); note: nearly all actives have a fitted effect of over 15% in size
Summary of the method: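 Luminescence from One-Glo (30 min, room temperature) measured after PGC/ERR cells had 18 h at 37 C with pinned compound (23 nL in DMSO). Cells had been seeded at 2,000 per well and pre-incubated 6 h.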

[18] = qHTS assay to identify small molecule antagonists of the estrogen related receptor (ERR) signaling pathway from Tox21 library (AID 1224848); note: nearly all actives have a fitted effect of over 50% in size; note: potency is the fitted concentration of half-maximal effect
Summary of the method: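 Reading was by luminescence 30 min after ONE-Glo addition. Before that, ERR cells at 2,000 per well had rested 6 h at 37 C/5% CO2 and then received pin-tooled compounds in DMSO for 18 h at 37 C.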

Measured: Potency

CCC1CO1 (configuration not stated)
not listed: [14] | [15] | [16] | [17] | [18]
inactive: all other assays above

CC1(CN2CCC(n3c(=O)[nH]c4ccccc43)CC2)OCc2ccccc2-n2cccc21 (configuration not stated)
inactive: [2] | [14] | [15] | [8] | [13]
active: [1] 23.7 µM | [12] 19 µM

Cc1cscn1
inactive: [1] | [2] | [3] | [4] | [5] | [6] | [8] | [11] | [12] | [13]

Oc1cc2c(cc1O)[C@H]1c3ccc(O)c(O)c3OC[C@@]1(O)C2
active: [1] 39 µM | [2] 32.1 µM | [3] 49.2 µM | [14] 49.2 µM | [5] 27.6 µM | [16] 34.8 µM | [18] 49.2 µM | [11] 49.6 µM
inactive: [15] | [17] | [7] | [9] | [12] | [13]

O=C(O)CCC(=O)C(=O)O
not listed: [6] | [9] | [14] | [15] | [16] | [17] | [18]
inactive: all other assays above

C(=C\c1ccccc1)/c1ccccc1
active: [2] 7.9 µM
not listed: [5] | [7] | [9] | [14] | [15] | [17]
inactive: all other assays above

CCCCOc1ccc(OCCCN2CCOCC2)cc1
inactive: [1] | [2] | [3] | [4] | [5] | [6] | [8] | [11]

O[C@@H]1CO[C@H]2[C@@H]1OC[C@@H]2O
not listed: [6] | [14] | [15] | [16] | [17] | [18]
inactive: all other assays above

NNC(=O)CP(=O)(c1ccccc1)c1ccccc1
not listed: [14] | [15] | [16] | [17] | [18]
inactive: all other assays above

CC(CC1c2ccccc2CCc2ccccc21)CN(C)C (configuration not stated)
active: [1] 33.5 µM | [4] 29.8 µM | [7] 10.7 µM
inactive: [2] | [8] | [10] | [11] | [12]

COc1cc(Nc2c(C#N)cnc3cc(OCCCN4CCN(C)CC4)c(OC)cc23)c(Cl)cc1Cl
active: [1] 9.44 µM | [8] 7.8 µM | [12] 8.49 µM
inactive: [2] | [3] | [5] | [7] | [13]

C=C1CCC2CC1C2(C)C (configuration not stated)
not listed: [7] | [9] | [14] | [15] | [16] | [17] | [18]
inactive: all other assays above
